# Laboratory results reported in article PMC5700166.
# Residue numbers refer to the chain shown, from its start.
# Key:
# Test in all cases: protein-binding microarray (PBM); PBM: ~300 nM protein, 6 mM HEPES pH 7.8, 80 mM KCl, 0.5 mM EDTA, 0.5 mM EGTA, 6% glycerol, 35 ng/ul poly-dIdC, 1% milk, 1 h, room temperature; Ap Aiptasia and Nv Nematostella (sea anemones) / Co Capsaspora / Aq Amphimedon (sponge) / Dm Drosophila / Hu human; RHD is the Rel homology domain; high values mean tight binding
# Conditions in all cases: dsDNA, one strand shown
# GST-Ap-NF-kB RHD = biological target: T1, GST-Ap-NF-kB RHD (Exaiptasia pallida (Aiptasia), UniProt A0A913YAJ5 2-422)
# T1 sequence: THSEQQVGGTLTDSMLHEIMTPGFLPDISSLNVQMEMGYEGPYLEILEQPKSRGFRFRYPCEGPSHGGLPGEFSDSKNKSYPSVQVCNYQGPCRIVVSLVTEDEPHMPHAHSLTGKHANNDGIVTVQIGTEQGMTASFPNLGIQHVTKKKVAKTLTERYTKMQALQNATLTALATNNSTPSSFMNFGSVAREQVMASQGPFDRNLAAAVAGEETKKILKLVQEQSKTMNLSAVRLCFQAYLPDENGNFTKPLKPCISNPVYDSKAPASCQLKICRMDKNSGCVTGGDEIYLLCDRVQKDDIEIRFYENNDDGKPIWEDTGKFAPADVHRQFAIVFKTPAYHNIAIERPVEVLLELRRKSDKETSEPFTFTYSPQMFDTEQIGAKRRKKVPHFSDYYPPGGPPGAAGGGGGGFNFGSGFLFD
# [1] = biological target: T2, GST-Nv-NF-kB (Cys allele) (Nematostella vectensis, UniProt E5G601 2-411)
# T2 sequence: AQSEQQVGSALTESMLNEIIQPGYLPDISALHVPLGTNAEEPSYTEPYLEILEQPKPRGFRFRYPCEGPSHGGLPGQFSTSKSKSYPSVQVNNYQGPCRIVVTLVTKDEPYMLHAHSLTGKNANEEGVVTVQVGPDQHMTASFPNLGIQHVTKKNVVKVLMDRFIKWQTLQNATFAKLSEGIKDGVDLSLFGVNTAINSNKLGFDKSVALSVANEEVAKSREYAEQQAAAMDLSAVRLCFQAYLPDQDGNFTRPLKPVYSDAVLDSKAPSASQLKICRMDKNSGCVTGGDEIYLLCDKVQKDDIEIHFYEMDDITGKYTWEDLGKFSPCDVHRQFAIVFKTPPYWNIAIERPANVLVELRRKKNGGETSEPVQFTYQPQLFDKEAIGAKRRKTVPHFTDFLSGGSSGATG
# [2] = biological target: T3, GST-Nv-NF-kB (Ser allele) (Nematostella vectensis, UniProt A7UNT2 2-411)
# T3 sequence: T2 sequence with Q21R, C66S, S207N, E215Q, V217A, E225K, A268E, D399E
# GST-Co-NF-kB = biological target: T4, GST-Co-NF-kB (Capsaspora owczarzaki, UniProt F1ARL5 200-546)
# T4 sequence: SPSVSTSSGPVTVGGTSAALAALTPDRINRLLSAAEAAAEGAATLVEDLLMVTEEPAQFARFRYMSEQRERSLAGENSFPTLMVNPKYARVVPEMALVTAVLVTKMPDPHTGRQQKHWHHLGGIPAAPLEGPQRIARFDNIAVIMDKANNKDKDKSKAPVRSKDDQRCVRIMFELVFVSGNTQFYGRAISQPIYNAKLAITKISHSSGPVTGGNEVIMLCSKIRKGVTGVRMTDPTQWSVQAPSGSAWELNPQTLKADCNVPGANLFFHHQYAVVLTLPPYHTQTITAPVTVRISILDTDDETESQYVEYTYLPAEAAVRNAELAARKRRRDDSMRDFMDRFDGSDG
# GST-Dm-Relish = biological target: T5, GST-Dm-Relish (Drosophila melanogaster, UniProt Q94527 99-473)
# T5 sequence: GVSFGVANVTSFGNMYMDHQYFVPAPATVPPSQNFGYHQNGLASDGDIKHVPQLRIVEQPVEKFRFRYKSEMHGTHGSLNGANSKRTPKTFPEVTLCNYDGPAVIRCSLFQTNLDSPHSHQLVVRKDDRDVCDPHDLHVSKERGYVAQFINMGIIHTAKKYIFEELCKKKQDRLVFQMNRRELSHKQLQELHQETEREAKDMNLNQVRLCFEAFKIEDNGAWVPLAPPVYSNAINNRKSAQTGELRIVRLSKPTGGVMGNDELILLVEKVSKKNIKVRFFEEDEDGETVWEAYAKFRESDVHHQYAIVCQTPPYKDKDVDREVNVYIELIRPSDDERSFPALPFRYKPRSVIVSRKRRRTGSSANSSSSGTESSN
# GST-Aq-NF-kB = biological target: T6, GST-Aq-NF-kB (Amphimedon queenslandica, UniProt A9Y5G7 2-389)
# T6 sequence: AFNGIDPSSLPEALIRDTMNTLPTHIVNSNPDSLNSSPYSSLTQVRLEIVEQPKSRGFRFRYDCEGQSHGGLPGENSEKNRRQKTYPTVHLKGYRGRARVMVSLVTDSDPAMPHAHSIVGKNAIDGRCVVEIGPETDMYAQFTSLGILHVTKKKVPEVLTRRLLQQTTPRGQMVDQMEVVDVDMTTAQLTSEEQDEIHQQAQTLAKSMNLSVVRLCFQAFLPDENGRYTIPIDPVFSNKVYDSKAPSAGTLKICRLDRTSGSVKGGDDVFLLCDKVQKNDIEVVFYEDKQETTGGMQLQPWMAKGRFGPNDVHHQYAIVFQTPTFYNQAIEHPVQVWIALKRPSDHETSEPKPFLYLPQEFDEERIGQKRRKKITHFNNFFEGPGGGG
# GST-Hu-p50 = GST-Hu-p50 (Homo sapiens, UniProt P19838 7-356)
# Sequence of GST-Hu-p50 (P19838 7-356): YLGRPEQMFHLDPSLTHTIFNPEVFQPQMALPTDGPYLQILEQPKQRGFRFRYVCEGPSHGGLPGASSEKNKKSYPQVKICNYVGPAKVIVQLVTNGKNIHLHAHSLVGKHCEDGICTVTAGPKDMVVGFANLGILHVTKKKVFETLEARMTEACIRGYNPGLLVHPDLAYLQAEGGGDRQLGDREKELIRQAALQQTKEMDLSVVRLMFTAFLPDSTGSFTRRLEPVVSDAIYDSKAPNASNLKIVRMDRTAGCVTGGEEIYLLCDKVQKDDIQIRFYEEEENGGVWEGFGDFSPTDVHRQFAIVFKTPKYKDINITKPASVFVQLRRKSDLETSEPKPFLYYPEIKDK
Sequence,binding signal (GST-Ap-NF-kB RHD) [z-score],binding signal [1] [z-score],binding signal [2] [z-score],binding signal (GST-Co-NF-kB) [z-score],binding signal (GST-Dm-Relish) [z-score],binding signal (GST-Aq-NF-kB) [z-score],binding signal (GST-Hu-p50) [z-score]
CCGATTAACATCACGGGGATTCCTGATGTTAATCGGGTCTTGATTCGCTTGACGCTGCTG,9.77,9.58,8.87,4.28,10.6,7.41,6.46
CCGATTAACATCAAAAGGGGATATGATGTTAATCGGGTCTTGATTCGCTTGACGCTGCTG,4.87,5.63,7.56,2.09,2.06,3.8,4.41
CCGATTAACATCAGGGGGAGATATGATGTTAATCGGGTCTTGATTCGCTTGACGCTGCTG,5.8,5.33,6.74,8.37,2.53,4.8,5.93
CCGATTAACATCAGGGGGAAATATGATGTTAATCGGGTCTTGATTCGCTTGACGCTGCTG,7.3,8.58,10.6,11.1,4.77,6.38,7.38
CCGATTAACATCAATAAATCCCCTGATGTTAATCGGGTCTTGATTCGCTTGACGCTGCTG,7.78,9.33,11.6,4.45,9.26,6.63,7.71
CCGATTAACATCATAATCCCCCATGATGTTAATCGGGTCTTGATTCGCTTGACGCTGCTG,7.75,6.81,7.45,6.17,5.67,5.96,6.67
CCGATTAACATCAGGAATCCCCCTGATGTTAATCGGGTCTTGATTCGCTTGACGCTGCTG,10.9,10.2,9.39,5.73,10.2,9.58,7.57
CCGATTAACATCACGGTTTCCCCTGATGTTAATCGGGTCTTGATTCGCTTGACGCTGCTG,7.03,7.64,9.99,7.67,5.09,5.42,5.88
CCGATTAACATCAGGGGATCTTATGATGTTAATCGGGTCTTGATTCGCTTGACGCTGCTG,7.32,7.01,7.89,3.1,6.67,6.41,6.06
CCGATTAACATCAGGGGGGAAGATGATGTTAATCGGGTCTTGATTCGCTTGACGCTGCTG,4.86,5.5,5.9,7.62,3.64,4.85,4.98
CCGATTAACATCACACTTTTCCCTGATGTTAATCGGGTCTTGATTCGCTTGACGCTGCTG,3.17,4.45,6.11,4.46,1.59,3.57,2.84
CCGATTAACATCAGGGGATTCGATGATGTTAATCGGGTCTTGATTCGCTTGACGCTGCTG,5.58,5.21,7.7,2.24,3.8,3.6,5.33
